# Compounds with a hit are over-represented: about 4.7% of the library has one in this group of screens.
# TRHR PAM – allosterically enhances the human TRH receptor; P34981; TRHR cells, fluo-8 calcium fluorescence, EC20 TRH enhancement; enhancement, % at 2 µM; 360,000 compounds, 0.66% hits; AID 493056; in the data active = enhancement above about 30%; also: 0% is about no effect
# Target sequence (P34981 whole entry, looked up): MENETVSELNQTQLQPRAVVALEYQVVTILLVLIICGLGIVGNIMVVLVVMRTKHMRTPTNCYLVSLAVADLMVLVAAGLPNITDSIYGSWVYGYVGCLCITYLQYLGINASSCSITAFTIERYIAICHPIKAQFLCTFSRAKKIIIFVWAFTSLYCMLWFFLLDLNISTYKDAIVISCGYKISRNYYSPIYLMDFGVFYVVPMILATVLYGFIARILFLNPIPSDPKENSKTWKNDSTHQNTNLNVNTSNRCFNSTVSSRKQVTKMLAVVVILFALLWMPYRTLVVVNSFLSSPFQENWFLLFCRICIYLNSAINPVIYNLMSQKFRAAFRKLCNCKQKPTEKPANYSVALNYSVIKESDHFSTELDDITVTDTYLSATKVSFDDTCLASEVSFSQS
#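 TRHR-expressing cells loaded with fluo-8 calcium dye were read kinetically (ex 480/em 530) during compound addition, then stimulated with an EC20 of TRH (10 nM final). Enhancement of the Gq-mediated intracellular calcium response was scored.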
# TRHR agonist – TRH receptor (human) agonism. P34981. TRHR cells, calcium flux fluo-8, FDSS agonist mode. activation, % at 2 µM. 360,000 compounds, 0.18% hits. AID 493084; also: 0% is about no effect
#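 Fluo-8-loaded TRHR cells; 10 s baseline, compound added, kinetic Ca2+ fluorescence read 1/s, agonist mode.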
# D1 potentiator – human D1 dopamine receptor positive modulation. P21728. HEK293 TREx D1 cells, calcium flux, dopamine EC20 potentiation. potentiation, % at 10 µM. 360,000 compounds, 0.036% hits. AID 504651; in the data active = potentiation above about 30%; also: 0% is about no effect
# D1 antagonist – blocks dopamine activation of the human D1 receptor; P21728; HEK293 TREx D1 cells, calcium flux, dopamine EC80; hits give low values; activity change, negative = inhibition, % at 10 µM; 360,000 compounds, 3.2% hits; AID 504652; in the data active = activity change below about -30%; also: % is scaled to controls: 0 for no effect and ±100 for the full control effect
#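 Using tetracycline-induced force-coupled D1 Hek293 cells and a calcium dye, signals were followed for 180 s after compound, then for 180 s after EC80 dopamine, to detect inhibitors.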
# D1 ag – agonists of human D1 dopamine receptor. P21728. HEK293 T-REx D1 cells, calcium flux, agonist mode. activation, % at 2 µM. 360,000 compounds, 1% hits; also: 0% is about no effect
#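 Inducible HEK293 T-REx D1 cells, force-coupled to calcium signalling, were plated at 4000 cells/well with tetracycline and held overnight at 30 C. After no-wash calcium dye loading, compound-evoked calcium rise over 180 s flagged agonists.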
# Active calls of the source: *; nt = not tested or not shown. Rule as the data show it, unless noted: active = activation above about 30%; inactive = the rest.
SMILES,TRHR PAM,TRHR agonist,D1 potentiator,D1 antagonist,D1 ag
CCCNC(=O)/C=C/c1ccc(C(C)C)cc1,35.2*,-0.6,-0.8,3.9,0.5
CCn1cc2nc(SCC(=O)Nc3ccc(OC)cc3OC)n(Cc3ccc(Cl)cc3)c(=O)c2n1,-8.3,0.4,1.2,-0.3,0.4
COc1cccc(-c2ccc(NC(=O)C3CCCN(CCCn4cccn4)C3)cc2)c1 (stereo not given),-4.5,3.2,-10.7,-11.7,37.6*
CC(C)c1ccc(NC(=O)C(Cc2ccccc2)NS(=O)(=O)c2ccc3c(c2)oc(=O)n3C)cc1 (stereo not given),-4.0,0.9,-6.8,-37.2*,4.6
O=C(O)[C@@H]1CSC2(CCSC2)N1 (stereo not given in full),3.3,0.9,6.0,-10.0,2.8
CCCn1c(SCC(N)=O)nnc1-c1ccco1,7.3,-0.9,-1.0,-55.0*,0.6
CCC(=O)Nc1cccc(NC(=S)NC(=O)c2cccc(C)c2)c1,-1.2,-2.7,1.1,-37.7*,8.7
S=C(NCc1ccco1)N1CCN(c2ccc(Cl)cc2)CC1,40.0*,-2.2,-6.2,-12.7,3.7
CC(=O)c1ccc(NC(=S)N(CCCN(C)C)Cc2ccccc2)cc1,3.3,1.2,-2.4,4.3,8.2
O=C(CSc1nnc(COc2ccc(Cl)cc2)o1)N1CCCC1,-7.0,-1.6,-2.0,9.7,0.9
CC1CCCN(S(=O)(=O)c2cc3c4c(c2)CC(=O)N4CCC3)C1 (stereo not given),-3.7,0.2,-0.8,nt,-2.2
CC(C)(CO)Cc1cc(C(C)(C)C)c(O)c(C(C)(C)C)c1,20.9,-0.8,-3.4,22.0,71.1*
Cc1ccc2oc(C(=O)Nc3c(C(=O)Nc4cccc(Cl)c4)oc4ccccc34)cc(=O)c2c1,-2.4,0.7,-2.0,-7.7,3.2
N/C(=N\OC(=O)Cc1cccs1)c1ccccc1,-1.6,-0.2,-8.4,-38.2*,1.1
CCOc1ccccc1N1CC(c2nc3ccccc3n2CCCCOc2ccccc2)CC1=O (stereo not given),-7.0,0.6,0.8,-14.8,30.6*
CC(=O)N1CCc2cc(S(=O)(=O)C(C)CC(=O)Nc3ccc(Br)c(C)c3)ccc21 (stereo not given),-5.3,-0.5,-0.1,-13.5,9.5
CCc1cc2c(cc3c(=O)n(CC(=O)N4CCC(C)CC4)nc(CC)n32)s1,-1.0,0.7,1.6,21.4,-0.3
CCN(c1ccccc1)S(=O)(=O)c1ccc(Cl)c(C(=O)N(CC2CCCO2)C2CCS(=O)(=O)C2)c1 (stereo not given),-6.9,-0.6,-2.8,-36.3*,6.4
O=C(CCC(=O)NNC(=O)COc1ccc(Br)cc1)NCc1ccccc1,4.6,-0.1,-0.9,-33.8*,0.1
COc1ccc(-n2c(=O)c3ccc(C(=O)NCc4ccc(C)cc4)cc3n(Cc3ccc(Cl)cc3)c2=O)cc1,-1.5,0.6,0.9,8.7,2.7
O=C(CCN1CCN(c2ccccc2)CC1)NNC(=O)Cc1ccc(Br)cc1,1.8,0.1,-8.7,-38.9*,1.3
CCCSc1oc(-c2ccco2)nc1S(=O)(=O)c1ccc(Br)cc1,9.0,-0.4,1.9,-36.4*,16.6
O=C(Nc1ccc(C(F)(F)F)cc1)c1cc(S(=O)(=O)NC2CCCCCC2)ccc1F,6.8,1.2,-0.9,-1.9,0.6
O=C(CSc1ncn[nH]1)Nc1ccc(Br)cc1F,-3.9,-0.6,0.6,-36.1*,1.1
Nc1ccc2c(c1)Cc1cc([N+](=O)[O-])ccc1-2,4.8,43.7*,-5.7,-36.3*,122.3*
SMILES,TRHR PAM,TRHR agonist,D1 potentiator,D1 antagonist,D1 ag
CCOC(=O)c1cccc(NC(=O)c2cc3c(Cl)nc4ccc(C)cc4c3s2)c1,8.1,-2.0,0.5,19.5,4.6
CCOc1cc(OCC)cc(C(=O)Nc2cccc(-c3nc4ccccc4[nH]3)c2)c1,1.4,1.1,-3.1,-37.9*,1.3
COc1ccc(OC)c(N=c2oc3cc(O)ccc3cc2C(N)=O)c1,17.7,-0.8,-11.6,-36.0*,0.5
Cc1ccccc1CNC(=O)Cn1nc(C)c2nn(-c3ccc(Cl)cc3)c(C)c2c1=O,2.5,-0.6,-0.8,-6.3,0.1
Cc1ccc(NC(=O)CSc2ccc(-c3sc(-c4ccccc4)nc3C)nn2)cc1F,2.7,0.5,-4.0,-9.6,2.4
COc1ccc(CNc2nc(SCc3ccc(Cl)cc3)nc3ccccc23)cc1,1.7,0.6,-0.1,15.3,5.2
O=C(C1=C[C@@H](c2ccc(Br)cc2)C[C@@H](OCCCCO)O1)N1CCOCC1,3.2,-0.1,-5.5,-69.8*,-5.0
CN(C)CC(C)(C)CNS(=O)(=O)CC12CCC(CC1=O)C2(C)C (stereo not given),2.7,0.6,0.1,-75.0*,-1.3
Cc1ccc(N2CC(NC(=O)c3ccco3)CC2=O)cc1C (stereo not given),3.8,0.7,-0.7,nt,1.0
CC1=CC(C)(C)N2C(=O)C(=Nc3ccc(O)cc3)c3cccc1c32,0.1,1.0,-5.9,-36.3*,0.9
CC(C)(C)c1ccc(-c2nc(SCC(=O)Nc3ccc(Cl)cc3)[nH]c(=O)c2C#N)cc1,16.1,4.6,-2.4,-11.3,131.7*
Cc1nc2ccc(S(=O)(=O)Nc3cccc(-c4nc5cccnc5s4)c3)cc2s1,2.9,0.5,-6.3,-0.4,2.5
CCCCOc1ccc(CNC(=O)CN2CCSc3ccccc32)cc1,-1.7,0.0,1.4,-12.1,5.1
O=C(OCc1cc(=O)n2nc(-c3cccs3)sc2n1)c1ccc(Cl)cc1,-3.1,0.1,-2.5,-10.5,2.0
CCOC(=O)c1cc(CC)sc1NC(=O)COC(=O)c1cnccn1,12.9,-0.4,-7.0,-3.8,1.2
CCOc1ccc(CNC(=O)CCc2c(C)nn(-c3ccc(N4CCOCC4)nn3)c2C)cc1,-15.0,0.0,-4.6,-6.5,-0.4
COc1ccc(OCc2cc(C(=O)NC(C)c3csc(C)n3)no2)c(Cl)c1 (stereo not given),-2.1,-1.1,-6.8,1.2,10.9
Cc1ccc(-c2nnc(SCC(=O)N3CCCC3)o2)cc1,-9.1,-0.3,-2.4,0.2,2.3
COc1ccc(C(=O)Nc2nc(C)cc(C)n2)cc1,-0.2,0.6,-2.0,2.9,1.6
COc1cccc(CNC(=O)c2cc3oc4ccccc4c3n2C)c1OC,12.6,1.1,-9.7,-31.9*,2.9
Cc1onc(-c2ccccc2Cl)c1C(=O)Nc1ccc(N2CCOCC2)cc1,0.9,1.0,-5.8,-46.2*,0.8
CCOC(=O)c1c(CSC(=N)N)n(-c2ccc(Br)cc2)c2cc(Br)c(OC(C)=O)cc12,0.0,2.1,9.3,1.7,40.4*
Cc1ccc(S(=O)(=O)N(CC(=O)O)Cc2ccco2)cc1,-3.7,0.6,26.1,6.1,2.0

# Screens from PubChem.
